Here are results for 7 compounds from PubChem BioAssay.

Experiment [1] concerns Aerobactin synthetase IucA (Klebsiella pneumoniae). The experiment in a line: IucA aerobactin synthetase inhibitors, biochemical, Tocris library, absorbance (AID 1345561; call rule not given here;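 note: 100% = enzyme without compound and 0% = no enzyme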). To be noted: purified IucA enzyme assay, absorbance (OD) read-out; stronger effect = lower value;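 tested at 8 µM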.
Experiment [2] can be described thus: SU-DIPG-VI glioma cell viability, MIPE4.0 library, CellTiter-Glo luminescence, qHTS (AID 1347066; cut-off not given, nearly all actives have AC50 up to about 30 µM;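 note: cells exposed to compound for 48 hours before readout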). To be noted: CellTiter-Glo ATP luminescence. In general terms: In ATP-based viability assays light output follows the ATP content of the culture.
The nature of experiment [3]: sensitizers of A549 cells to miR-34 induction, primary screen, imaging, A549 dox-inducible miR-34, nuclei and caspase counts (AID 1347080). To be noted: A549 miR-34 inducible, Hoechst nuclei count, 48 h.
Experiment [4] is described as follows: modifiers of HSF1 nuclear foci, imaging, Selleck Cancer Library (AID 1347162; in the data active = plate-normalised HSF1 focus index below about 0.46). To be noted: human cells, at 10 µM; SSMD: measured here: HSF1 foci SSMD mean; cell count: measured here: cell number; plate-normalised HSF1 focus index: stronger effect = lower value.
A short description of experiment [5]: viability rescue of complex I mutant cybrids, primary screen, cell-based, galactose medium, ATP luminescence (AID 1645843;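 active = z-score of at least 1.8 in each of two replicates, scored against plate mean and spread of sample wells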;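 note: positive z means more ATP and so rescue of galactose-driven cybrid death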). To be noted: complex I mutant cybrid cells, 72 h, stronger effect = higher value.
The nature of experiment [6]: growth inhibition of DIPG glioma cells, dose response, cell-based, SU-DIPG-XIII, MIPE4.0, CellTiter-Glo, qHTS (AID 1347061; cut-off not given, nearly all actives have AC50 up to about 37 µM;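 note: cells exposed to compound for 48 hours before readout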). To be noted: SU-DIPG-XIII viability, CellTiter-Glo ATP luminescence.
Experiment [7] in a line: growth inhibition of DIPG glioma cells, dose response, cell-based, JHH-DIPG-1, MIPE4.0, CellTiter-Glo, qHTS (AID 1347062; cut-off not given, nearly all actives have AC50 up to about 27 µM). To be noted: JHH-DIPG-1 viability, CellTiter-Glo ATP luminescence.
A short description of experiment [8]: growth inhibition of DIPG glioma cells, dose response, cell-based, SU-DIPG-IV, MIPE4.0, CellTiter-Glo, qHTS (AID 1347063; cut-off not given, nearly all actives have AC50 up to about 30 µM;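 note: compound exposure lasted 48 hours before the viability readout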). To be noted: SU-DIPG-IV viability, CellTiter-Glo ATP luminescence.
Experiment [9] is described as follows: JHH-DIPG-1 glioma cell viability, MIPE5.0 library, CellTiter-Glo luminescence, qHTS (AID 1347067; cut-off not given, nearly all actives have AC50 up to about 26 µM;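 note: cells exposed to compound for 48 hours before readout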). To be noted: JHH-DIPG-1 glioma viability, CellTiter-Glo ATP luminescence.
Experiment [10] in a line: SU-DIPG-XXV glioma cell viability, MIPE5.0 library, qHTS (AID 1347068; cut-off not given, nearly all actives have IC50 up to about 30 µM;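 for IC50: cells exposed to compound for 48 hours before viability readout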). Background: In qHTS, concentration-response curves come from the screen itself.
Experiment [11] is described as follows: growth inhibition of DIPG glioma cells, dose response, cell-based, SU-DIPG-XIII, MIPE5.0, CellTiter-Glo, qHTS (AID 1347064; cut-off not given, nearly all actives have AC50 up to about 23 µM;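 note: cells exposed to compound for 48 hours before the viability read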). To be noted: SU-DIPG-XIII viability, CellTiter-Glo ATP luminescence.
Experiment [12] in a line: viability loss in pontine glioma line – cell-based, SU-DIPG-XXV, MIPE5.0, CellTiter-Glo, qHTS, dose response (AID 1347065; cut-off not given, nearly all actives have AC50 up to about 26 µM;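 note: cells exposed to compound for 48 hours before ATP readout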). To be noted: CellTiter-Glo ATP luminescence.
Experiment [13] is described as follows: liver-stage malaria parasite growth inhibition, primary screen, cell-based, HepG2, luciferase luminescence, HepG2 viability (AID 624349; in the data active = parasite load remaining mostly below about 12%, no sharp cut-off; inactive = mostly above about 10%;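 note: 100% = mean of DMSO negative control wells on the same plate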). To be noted: P. berghei liver stage in HepG2, luciferase luminescence, concentration not given here; parasite load remaining: stronger effect = lower value; viability: measured here: HepG2 viability without parasites.
The mark [14] stands for this setting: stronger effect = lower value, cell number ratio, induced over uninduced.
The mark [15] stands for this setting: measured here: relative caspase fold change +Dox/-Dox.
Where [16] appears, read: measured here: total cells with miR-34 induction, stronger effect = lower value.
[17] abbreviates: measured here: total cells without miR-34 induction.

Structures are written as SMILES. Values joined by “and” are separate entries in the source; they are usually repeats but may differ in a detail not shown here. Equal values may be shown once. Results filed as inconclusive are left out. Active and inactive are the calls of the source.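 Rule for the calls, unless noted: active = compounds whose cell count with miR-34 switched on is under 0.7 times the count with it off; inactive = the rest.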

As a reminder, the remaining activity is the signal under treatment as a percentage of the control signal. As usually defined, the AC50 is the concentration at which the activity in the assay is half-maximal. Consider `C=CCc1cccc(/C=N/NC(=O)CN2CCN(Cc3ccccc3)CC2)c1O`, for which the remaining activity in [1] is 83.1% (inactive). Moreover, the AC50 in experiment [2] was 16.6 µM (active). In addition, the fold change in experiment [3] (setting [14]) is 1.09 (inactive) and 0.918 (inactive) and 0.982 (inactive); in experiment [3] (setting [15]) it was 0.357 and 1.59 and 1.69. For the same compound, the cell count was 2970 and 4320 and 3830 in [3] (setting [16]); 2740 and 4710 and 3900 in experiment [3] (setting [17]); 7490 in experiment [4]. Moreover, the SSMD in [4] was found to be 3.11. Besides, in [4], the plate-normalised HSF1 focus index is 1.19 (inactive). Besides, the z-score in experiment [5] was -1.15 (inactive) and -0.59 (inactive).

For `Nc1ncnc2c1ncn2[C@@H]1O[C@H](CO)C[C@H]1O`, the remaining activity in [1] is 110% (inactive). The compound was called inactive in experiment [6], in experiment [7], in experiment [8], in [9] and in experiment [10]. For the same compound, the fold change in experiment [3] (setting [14]) was 0.951 (inactive); in experiment [3] (setting [15]), 1.64. For the same compound, the cell count in experiment [3] (setting [16]) is 9150; in experiment [3] (setting [17]), 9630. Also, in experiment [5], the z-score is -0.55 (inactive).

Turning to `COc1ccc(-c2oc3cc(OC)ccc3c2C(=O)c2ccc(C#N)cc2)cc1`, the remaining activity in experiment [1] is 104% (inactive). The outcome in [6] and in experiment [7] was inactive. In addition, the fold change was 0.933 (inactive) in experiment [3] (setting [14]) and 1.26 in [3] (setting [15]). Moreover, the cell count in experiment [3] (setting [16]) was 7250; in experiment [3] (setting [17]) it was 7780; in [4], 6920. Besides, the SSMD in experiment [4] came to 3.38. For the same compound, the plate-normalised HSF1 focus index in experiment [4] is 1.2 (inactive). In addition, the z-score in [5] is 0.755 (inactive).

Turning to `C[C@H](NC(=O)c1sccc1OCc1ccc(Cl)cc1)c1ccccc1`, the remaining activity in [1] was 124% (inactive). The AC50 in experiment [8] was 18.7 µM (active); in experiment [11] it was 11.8 µM (active); in [12], 16.6 µM (active); in experiment [9], 18.6 µM (active). For the same compound, in [10], the outcome was inactive. Besides, the fold change is 1.09 (inactive) in [3] (setting [14]) and 1.01 in [3] (setting [15]). Besides, the results for the cell count in [3] (setting [16]) and in experiment [3] (setting [17]) were 4320 and 3970, respectively. Also, in experiment [5], the z-score is -1.04 (inactive).

As a reminder, the viability is a read-out of living cells in per cent, often relative to untreated cells. With `N#C/C(=C(/N)Sc1ccc(N)cc1)c1ccccc1C(F)(F)F`, the parasite load remaining in experiment [13] is 62.2% (inactive). The same compound came in with a viability in [13] of 76.3%. Moreover, in experiment [1], the remaining activity is 113% (inactive). Also, the AC50 in experiment [6] was 18.7 µM (active). Further, the result in [12], in experiment [2] and in [10] was inactive. For the same compound, the values for the fold change in experiment [3] (setting [14]) and in experiment [3] (setting [15]) were 0.944 (inactive) and 0.995, respectively. For the same compound, the cell count in [3] (setting [16]) was 5510; in [3] (setting [17]) it was 5840. For the same compound, the z-score in experiment [5] is -0.775 (inactive).

Broadly, the IC50 is the concentration at which inhibition is half-maximal. On to `CCCC[C@@H](C=O)NC(=O)[C@H](CC(C)C)NC(=O)OCc1ccccc1`, for which the remaining activity in experiment [1] is 86.3% (inactive). The call in experiment [12] and in experiment [9] was inactive. In [10], the half-maximal inhibitory concentration (IC50) was 16.6 µM (active). The fold change was 0.927 (inactive) and 0.862 (inactive) in [3] (setting [14]); 1.01 and 0.983 in [3] (setting [15]). Also, the cell count is 6040 and 7590 in experiment [3] (setting [16]); 6520 and 8800 in experiment [3] (setting [17]). Moreover, the z-score in experiment [5] is 2.31 (inactive).

Regarding `CC(C)(C)/[N+]([O-])=C/c1ccc(S(=O)(=O)O)cc1S(=O)(=O)O`, the remaining activity in experiment [1] was 104% (inactive). For the same compound, the outcome in experiment [6], in [7], in experiment [8] and in [2] was inactive. Also, the fold change in experiment [3] (setting [14]) was 1.35 (inactive); in [3] (setting [15]), 1.12. Moreover, the results for the cell count in experiment [3] (setting [16]) and in experiment [3] (setting [17]) were 7460 and 5520, respectively. Besides, the z-score in experiment [5] is 2.67 (inactive).
